Experiment in all cases: qHTS profiling for inhibitors of Plasmodium falciparum proliferation (AID 504749); further: nearly all actives have a fitted effect of over 60% in size
What all share (conditions): P. falciparum in erythrocytes, SYBR Green DNA, 72 h; series mostly up to 28.7 µM
(In general: Quantitative high-throughput screening tests each substance at several concentrations.)

One assay has as its system CP265. The method in brief:
(§1)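 SYBR Green fluorescence of parasite DNA, read after lysis and overnight dark incubation, measured growth over 72 h in erythrocyte culture at 0.3% parasitemia and 2.5% hematocrit. Data normalised to DMSO and 0.29 uM artemisinin, with plate-drift correction.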

The next assay deals with CP268. The procedure, abridged:
as §1

The next assay relates to CP269. The method in brief: as §1
Another assay has as its system CP286. The method in brief:
as §1

For another assay, the system named is CP291. The procedure, abridged: as §1
The test system of a further assay is CP305. The method in brief:
as §1

A further assay has as its system CP315. The method in brief: as §1
A further assay deals with CP325. The procedure, abridged: as §1
The subject of another assay is CP329. The procedure, abridged:
as §1

A further assay deals with CP335. The method in brief:
as §1

The test system of the next assay is DFO2036. The method in brief: as §1
The test system of the next assay is DIV14. The method in brief: as §1
A further assay has as its system DIV17. The method in brief: as §1
In the next assay the test system is DIV30. The method in brief:
as §1

The subject of the next assay is Dd2. The method in brief: as §1
For the next assay, the system named is ECU. The method in brief:
as §1

For another assay, the system named is FAB9. The procedure, abridged:
as §1

In the next assay the test system is GB4. The procedure, abridged: as §1
A further assay has as its system CP266. The method in brief:
as §1

A further assay has as its system CP297. The method in brief: as §1

Inconclusive results are not listed. The source made the active and inactive calls. The call rests on the fitted dose curve; in most records, active means well fitted inhibition curve with a large enough effect; inconclusive means small, poorly fitted or top-dose-only effect; inactive means flat fitted curve, though single readings scatter.
Potency means the concentration at half of the fitted maximal effect.

Take `Nc1nc2c(ncn2COC(CO)CO)c(=O)[nH]1`: the Potency result with CP265, in the assay with CP268, in the assay on CP269, with CP286, with CP291 and in the assay with CP305 was “inactive” each time. The Potency entry in the assay with CP315, in the assay on CP325, in the assay on CP329, in the assay on CP335, with DFO2036 and with DIV14 was “inactive” in each case. Also, the Potency entry in the assay with DIV17, with DIV30, in the assay with Dd2, in the assay on ECU, in the assay on FAB9 and with GB4 was “inactive” in each case.

As to `CN(C)CCC=C1c2ccccc2C=Cc2ccccc21`, the Potency entry in the assay with CP265, in the assay with CP266, with CP315, with CP325, in the assay on CP329 and in the assay on DFO2036 was “inactive” in each case. Besides, the Potency entry with ECU and with FAB9 was “inactive” each time. The Potency in the assay with DIV14 was 2.39 µM (active); with DIV17, 3.79 µM (active).

Turning to `Clc1ccc2c(c1)C(N1CCNCC1)=Nc1ccccc1O2`, the Potency entry in the assay with CP266, in the assay on CP268, in the assay with CP269, in the assay on CP291, in the assay on CP305 and in the assay on CP315 was “inactive” each time. For the same compound, the Potency result in the assay with CP325, with CP329, in the assay with DIV30 and in the assay with FAB9 was “inactive” in each case.

Regarding `COc1ccccc1OCCNCC(O)COc1cccc2[nH]c3ccccc3c12` (centres undefined), the Potency was 8.91 µM (active) in the assay on CP265; 10 µM (active) with CP286; 14.1 µM (active) in the assay on DFO2036; 13.5 µM (active) in the assay on DIV14; 10 µM (active) in the assay with ECU. In addition, the Potency result in the assay on CP266, in the assay on CP297, in the assay with CP305, with CP315, in the assay with CP325 and in the assay on CP329 was “inactive” in each case. The Potency result with FAB9 is “inactive”.

`Clc1ccc(C(c2ccccc2Cl)C(Cl)Cl)cc1` (centres undefined): the Potency entry with CP265, in the assay on CP266, with CP269, in the assay on CP291, with CP315 and with CP325 was “inactive” throughout. For the same compound, the Potency result in the assay with DFO2036, with Dd2, with ECU and in the assay with FAB9 was “inactive” each time.

For the compound `CC(=O)OCC(CCn1cnc2cnc(N)nc21)COC(C)=O`, the Potency entry in the assay on CP265, with CP268, in the assay with CP269, with CP286, in the assay on CP291 and in the assay on CP297 was “inactive” in each case. The Potency entry in the assay with CP305, in the assay on CP315, with CP325, with CP329, in the assay on CP335 and in the assay on DFO2036 was “inactive” each time. The Potency entry in the assay on DIV14, in the assay with DIV17, in the assay on DIV30, in the assay with Dd2, in the assay on ECU and with FAB9 was “inactive” in each case. Besides, the Potency entry in the assay with GB4 was “inactive”.

Regarding `CC(C)NCC(O)COc1ccc(CCOCC2CC2)cc1` (centres undefined), the Potency entry in the assay with CP266, in the assay on CP268, in the assay with CP286, in the assay with CP291, with CP297 and in the assay with CP305 was “inactive” each time. Also, the Potency result in the assay with CP315, in the assay on CP325, in the assay with CP329 and in the assay on FAB9 was “inactive” throughout.

As for `Cn1ccc2cc3c(cc21)CCN3C(=O)Nc1cccnc1`, the Potency in the assay on DIV14 is 12 µM (active); in the assay on GB4, 15.1 µM (active). Besides, the Potency entry in the assay with Dd2 and with FAB9 was “inactive” throughout.

As for `Cc1cc(C(C)(C)C)cc(C)c1CC1=NCCN1`, the Potency result with CP265, in the assay with CP266, with CP269, with CP286, with CP291 and in the assay with CP297 was “inactive” each time. Besides, the Potency result with CP305, in the assay on CP315, in the assay with CP325, with CP329, with CP335 and with DFO2036 was “inactive” in each case. Further, the Potency entry in the assay with DIV30, with Dd2, with ECU and with FAB9 was “inactive” in each case.

Consider `CCOC(=O)Nc1ccc(NCc2ccc(F)cc2)nc1N`, for which the Potency in the assay on CP265 was 11.2 µM (active); in the assay on CP286 it was 8.91 µM (active); in the assay on CP335, 6.01 µM (active); with DIV14, 15.1 µM (active); in the assay with DIV17, 15.1 µM (active); in the assay with DIV30, 16.9 µM (active). Also, the figures for the Potency in the assay with Dd2 and in the assay on ECU were 12.6 µM (active) and 11.2 µM (active), respectively.

As to `CC(C)NCC(O)c1ccc(O)c(O)c1` (centres undefined), the Potency entry in the assay on CP265, in the assay with CP268, with CP269, with CP286, in the assay with CP291 and in the assay with CP297 was “inactive” each time. Further, the Potency entry in the assay with CP305, in the assay on CP315, with CP325, in the assay on CP329, in the assay with CP335 and in the assay on DFO2036 was “inactive” throughout. The Potency result in the assay on DIV17, with DIV30, in the assay with Dd2, with ECU and in the assay on FAB9 was “inactive” in each case.

Consider `CN(C)CCCN1c2ccccc2CCc2ccc(Cl)cc21`, for which the Potency result in the assay on CP265, with CP268, in the assay on CP305, in the assay with CP315, in the assay with CP325 and in the assay on CP329 was “inactive” each time. Also, the Potency result with DFO2036 and in the assay on FAB9 was “inactive” throughout. The Potency in the assay on DIV14 is 1.51 µM (active); with DIV17, 3.38 µM (active); with GB4 it was 8.49 µM (active).

For the compound `CC#C[C@]1(O)CC[C@H]2[C@@H]3CCC4=CC(=O)CCC4=C3[C@@H](c3ccc(N(C)C)cc3)C[C@@]21C`, the Potency in the assay on CP268 was 16.9 µM (active); in the assay with CP269 it was 13.5 µM (active); with CP291 it was 16.9 µM (active); in the assay on CP297, 12 µM (active); with CP305, 12 µM (active); in the assay with CP335 it was 13.5 µM (active). For the same compound, the Potency with DIV14 is 12 µM (active); in the assay with DIV17, 8.49 µM (active); in the assay with DIV30 it was 15.1 µM (active); in the assay with Dd2, 12.6 µM (active); in the assay with ECU, 8.91 µM (active); with GB4 it was 15.1 µM (active).

For the compound `O=C(Nc1ccc([N+](=O)[O-])cc1Cl)c1cc(Cl)ccc1O`, the Potency in the assay with CP268 is 1.9 µM (active); with CP269, 1.2 µM (active); in the assay on CP286 it was 1.78 µM (active); with CP291, 1.2 µM (active); with CP297 it was 8.49 µM (active); in the assay on CP305, 2.13 µM (active). Also, the Potency in the assay with CP335 is 1.51 µM (active); in the assay on DIV14, 1.07 µM (active); with DIV17, 1.2 µM (active); in the assay on Dd2, 0.891 µM (active); with ECU it was 1 µM (active); in the assay with GB4 it was 1.35 µM (active). In the assay on FAB9, the Potency entry was “inactive”.

As for `COc1ccc(CCN(C)CCCC(C#N)(c2ccc(OC)c(OC)c2)C(C)C)cc1OC` (centres undefined), the Potency result in the assay on CP265, in the assay with CP268, in the assay on CP286, with CP297, with CP325 and in the assay with DFO2036 was “inactive” in each case. The Potency result with DIV14, in the assay with ECU, in the assay with FAB9 and in the assay with GB4 was “inactive” in each case.

On to `O=c1[nH]cc(F)c(=O)[nH]1`, for which the Potency result with CP266, with DFO2036 and in the assay on FAB9 was “inactive” each time. Also, in the assay with GB4, the Potency is 12 µM (active).

These data come from PubChem BioAssay (NCATS).
